Laboratory results published in PubChem BioAssay (EPA / NIEHS).
Activity calls are given as the source filed them. The calls were made as follows, unless noted: active = hit-call score of the fitted dose curve at least 0.9, where 1 is the maximum; inconclusive = response in the unintended direction; inactive = score below 0.9.

Molecular target: Peroxisome proliferator-activated receptor gamma (Homo sapiens) (UniProt P37231)
Assay: OT_PPARg_PPARgSRC1_1440: Odyssey Thera (OT) 24-hour Protein-Complementation Assay for Peroxisome Proliferator-activated Receptor Gamma/ SRC-1 Co-activator (AID 2283388);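 also: nuclear to cytoplasmic ratio of reconstituted Venus YFP fluorescence in fixed imaged cells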
Conditions: not given
How it was run: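 Transient HEK293T, YFP fragments 1-158/159-239 (mutant IFP1/IFP2) fused to PPARg/SRC-1; 24 h dosing; fix 4% formaldehyde, Draq5; Opera imaging 488/635 nm; N/C ratio, gain vs DMSO.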

Sequence of Peroxisome proliferator-activated receptor gamma (Homo sapiens) (P37231 whole entry, looked up): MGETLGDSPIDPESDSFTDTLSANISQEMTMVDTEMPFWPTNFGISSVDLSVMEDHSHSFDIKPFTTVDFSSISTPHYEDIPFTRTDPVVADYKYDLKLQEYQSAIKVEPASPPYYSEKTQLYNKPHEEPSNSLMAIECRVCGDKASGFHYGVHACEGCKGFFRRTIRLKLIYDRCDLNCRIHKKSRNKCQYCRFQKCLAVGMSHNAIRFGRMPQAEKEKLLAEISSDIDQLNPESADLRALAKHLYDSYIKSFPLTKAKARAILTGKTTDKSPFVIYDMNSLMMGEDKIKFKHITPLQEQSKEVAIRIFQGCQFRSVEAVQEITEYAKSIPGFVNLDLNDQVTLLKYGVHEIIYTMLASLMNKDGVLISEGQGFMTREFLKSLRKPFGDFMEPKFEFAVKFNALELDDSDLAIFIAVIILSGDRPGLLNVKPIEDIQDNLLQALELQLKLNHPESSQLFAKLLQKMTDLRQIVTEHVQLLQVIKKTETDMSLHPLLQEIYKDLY

| Structure (SMILES) | outcome | AC50 |
| --- | --- | --- |
| CC(C)OC(=O)c1ccccc1C(=O)OC(C)C | inactive | – |
| CCCCOc1ccc(N)cc1 | inactive | – |
| Cc1cc(C)cc(O)c1 | inactive | – |
| CCCCCCOC(=O)c1ccccc1O | inactive | – |
| Cc1ccc(S(=O)(=O)NCl)cc1 | inactive | – |
| CCCCCCC(C)OC(=O)CCCCC(=O)OC(C)CCCCCC (stereo unspecified) | inactive | – |
| O=C(OCCOCCOCCOC(=O)c1ccccc1)c1ccccc1 | inactive | – |
| C#C[C@]1(O)CC[C@H]2[C@@H]3CCc4cc(OC)ccc4[C@H]3CC[C@@]21C | inactive | – |
| CNC(=S)NC | inactive | – |
| c1ccc(B(c2ccccc2)c2ccccc2)cc1 | inactive | – |
| CC(CCl)OP(=O)(OC(C)CCl)OC(C)CCl (stereo unspecified) | inactive | – |
| CCCCC(CC)COP(=O)(O)OCC(CC)CCCC (stereo unspecified) | – | 67.8 µM (active) |
| CN(C)Cc1ccccc1O | inactive | – |
| CC/C=C\CCOC(C)=O | inactive | – |
| COC(=O)C1CCC(C(=O)OC)CC1 (stereo unspecified) | inactive | – |
| OC[C@@H](O)[C@@H](O)[C@H](O)[C@@H](O)CO | inactive | – |
| CC(Cc1ccc(O)c(O)c1)C(C)Cc1ccc(O)c(O)c1 (stereo unspecified) | inactive | – |
| O=S(=O)(O)c1ccc2ccccc2c1 | inactive | – |
| CCN(Cc1cccc(S(=O)(=O)O)c1)c1ccc(C(=C2C=CC(=[N+](CC)Cc3cccc(S(=O)(=O)O)c3)C=C2)c2ccc(O)cc2S(=O)(=O)[O-])cc1 | inactive | – |
| [Co] | inactive | – |
| CCCCCCOC(=O)c1ccccc1 | inactive | – |
| C(=C(c1ccccc1)c1ccccc1)c1ccccc1 | inactive | – |

Read-out: not listed separately
Assay: CEETOX_H295R_11DCORT: CeeTox H295R High-throughput Steroidogenesis Assay for 11-Deoxycortisol (11DCORT) (AID 2283432; active = hit-call score of the fitted dose curve at least 0.9, where 1 is the maximum; inactive = score below 0.9;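 as to AC50: 11-deoxycortisol secreted into the medium measured by LC-MS/MS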)
Conditions: actives raise or lower the signal
Procedure: CEETOX_H295R is a cell-based, multiplexed-readout assay that uses H295R, a human adrenal gland cell line, with measurements taken at 48 hours after chemical dosing in a 96-well plate.CEETOX_H295R_11DCORT is one of 23 assay component(s) measured or calculated from the CEETOX_H295R assay. It is designed to make measurements of hormone induction, a form of inducible reporter, as detected with absorbance signals by HPLC-MS-MS technology.Data from the assay component CEETOX_H295R_11DCORT was analyzed into 1 assay endpoint. This assay endpoint, CEETOX_H295R_11DCORT, was analyzed with bidirectional fitting relative to DMSO as the negative control and baseline of activity. Using a type of inducible reporter, gain or loss-of-signal activity using HPLC-MS-MS was used to understand synthesis of 11-Deoxycortisol in H295R cell line at 48hr of chemical exposure. To generalize the intended target to other relatable targets, this assay endpoint is annotated to the steroid hormone intended target family, where the subfamily is glucocorticoids.
Cell culture and media preparation procedures were conducted in accordance with OECD Test No. 456 guidelines, with minor modifications. H295R cells (ATCC CRL-2128) were expanded for 5 passages and frozen in batches in liquid nitrogen. Prior to the steroidogenesis assay, H295R cells were thawed and passed at least 4 times. The maximum passage was 10. Cells were maintained in a 1:1 mixture of DMEM/F12 supplemented with 5ml/L ITS+ Premix (BD Bioscience) and 12.5 ml/L Nu-Serum (BD Bioscience). After seeding cells into 96-well plates at 50-60% confluency, cells were allowed to adhere overnight. Prior to chemical testing, culture medium was replaced with 175 uL medium containing 10 uM forskolin to stimulate steroidogenesis for 48 hours. Following prestimulation, forskolin medium was replaced with medium containing test chemical solubilized in DMSO (ensuring a final concentration of 0.1% DMSO). Test chemicals were incubated for 48 hours, then the medium was removed and split into 2 vials containing approximately 75uL each, and stored at -80 C prior to hormone analysis. For steroid quantification, media samples were shipped to OpAns, LLC (Durham, NC) on dry ice, and samples were thawed to room temperature prior to liquid-liquid extraction. Steroid hormones were extracted from media samples using methyl tertbutyl ether (MTBE). An extra derivatization with dansyl chloride was included for estrogen (estrone and estradiol) detection only. Steroid hormones were separated by HPLC, eluted using a reverse phase C18 gradient with electrospray positive ionization, followed by quantification by tandem mass spectrometry (MS/MS). Data were acquired on a MassHunter Workstation Acquisition version B03.01 (Agilent Technologies, Inc.) and processed using MassHunter Quantitative Analysis for QQQ. Accuracy was determined for each hormone analyte from 3 standards to determine upper and lower limits of quantification (ULOQ and LLOQ, respectively) using a 7-point standard curve. Precision and accuracy of the extraction and quantification methods were calculated as the percent relative standard deviation (%RSD) of the spiked standards and percent spiked standard recovered, respectively. The goal was to achieve 100% accuracy (i.e., recover all spiked-in standard at quantification with minimal loss during run time) and good precision (i.e., have %RSD <15% to ensure reproducibility). Test medium was removed following chemical exposure, and cell viability was evaluated in the same wells by MTT. MTT procedures were as follows: after removal of test medium, 500 uL of 0.5 mg/ml of 3-[4,5-dimethylthiazol-2-y]2,5-diphenyltetrazoliumbromide solution was added to the cells. Following a 4-hour incubation at 37 C and 5% CO2 to allow formazan-crystal formation, the MTT solution was removed and blue formazan salt crystals were solubilized using 500uL anhydrous isopropanol with shaking for 20 minutes. […]

| Structure (SMILES) | outcome | AC50 |
| --- | --- | --- |
| Cc1cccc(N(C)C)c1 | inactive | – |
| C#C[C@]1(O)CC[C@H]2[C@@H]3CCc4cc(OC)ccc4[C@H]3CC[C@@]21C | inactive | – |
| c1ccc(B(c2ccccc2)c2ccccc2)cc1 | – | 33.7 µM (active) |
| Nc1ccc(Oc2cccc(Oc3ccc(N)cc3)c2)cc1 | inactive | – |
| CC(=O)Nc1ccc(N=Nc2cc(C)ccc2O)cc1 | – | 33.7 µM (active) |
| CCCCCCS | inactive | – |
| CC(Cc1ccc(O)c(O)c1)C(C)Cc1ccc(O)c(O)c1 (stereo unspecified) | – | 79.6 µM (active) |

Read-out: not listed separately
Assay: CEETOX_H295R_OHPREG: CeeTox H295R High-throughput Steroidogenesis Assay for OH-Pregnenolone (OHPREG) (AID 2283434; active = hit-call score of the fitted dose curve at least 0.9, where 1 is the maximum; inactive = score below 0.9)
Conditions: actives raise or lower the signal
How it was run: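 Secreted 17alpha-hydroxypregnenolone measured by HPLC-MS/MS after liquid-liquid extraction. Human adrenal H295R cells received 48 h forskolin (10 uM) stimulation before 48 h chemical exposure at 0.1% final DMSO; MTT viability in same wells; bidirectional fit against DMSO.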

| Structure (SMILES) | outcome | AC50 |
| --- | --- | --- |
| Cc1cccc(N(C)C)c1 | inactive | – |
| C#C[C@]1(O)CC[C@H]2[C@@H]3CCc4cc(OC)ccc4[C@H]3CC[C@@]21C | inactive | – |
| c1ccc(B(c2ccccc2)c2ccccc2)cc1 | – | 15 µM (active) |
| Nc1ccc(Oc2cccc(Oc3ccc(N)cc3)c2)cc1 | inactive | – |
| CC(=O)Nc1ccc(N=Nc2cc(C)ccc2O)cc1 | inactive | – |
| CCCCCCS | inactive | – |
| CC(Cc1ccc(O)c(O)c1)C(C)Cc1ccc(O)c(O)c1 (stereo unspecified) | inactive | – |
